Reference: PubChem BioAssay (NCI)
About 83,000 compounds went through this panel and 20% of them were active in at least one assay; those are over-represented in the sample as a whole.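 Cell lines were cultured in 96-well plates, exposed to a single compound concentration, and assessed for percent growth 48 hours later.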 Values without a mark were called inactive. Activity calls are given as the source filed them. Rule for the calls: active = growth percent below 10; inactive = the rest.

Assays:
Test in all cases: NCI-60 one-dose screen, 48 h (100 = growth as untreated, 0 = no growth, -100 = all killed)
Settings in all cases: 10 µM
HCT-15 colon = system: HCT-15 colon
HT29 colon = system: HT29 colon
SNB-75 CNS = system: SNB-75 CNS
SNB-19 CNS = system: SNB-19 CNS
U251 CNS = system: U251 CNS
PC-3 prostate = system: PC-3 prostate
SK-MEL-5 melanoma = system: SK-MEL-5 melanoma
UACC-62 melanoma = system: UACC-62 melanoma
LOX IMVI melanoma = system: LOX IMVI melanoma
SK-MEL-28 melanoma = system: SK-MEL-28 melanoma

Structure (SMILES) | growth (HCT-15 colon) | growth (HT29 colon) | growth (SNB-75 CNS) | growth (SNB-19 CNS) | growth (U251 CNS) | growth (PC-3 prostate) | growth (SK-MEL-5 melanoma) | growth (UACC-62 melanoma) | growth (LOX IMVI melanoma) | growth (SK-MEL-28 melanoma)
COc1ccc2nc(NC(=O)Nc3c(F)cccc3F)sc2c1 | 101% | 102% | 118% | 97.2% | 95% | 95% | 91.2% | 94.4% | 106% | 103%
CCCc1c(C)nc2scc(-c3ccc(Cl)cc3)n2c1=O | 101% | 101% | 97.9% | 105% | 97.2% | 97.3% | 99.1% | 100% | 95.8% | 112%
CN(C)c1ccc2cc(-c3cc4c(oc3=O)-c3ccccc3OC4O)c(=O)oc2c1 (stereo not given) | 7.71% (active) | 18.9% | 24% | 36.7% | 30% | -5.5% (active) | -34% (active) | 33.4% | -32.4% (active) | 64.5%
O=C(NC1CCCC1)c1ccc(N2CCC(NCc3cccc(C(F)(F)F)c3)CC2)cc1 | 77.8% | 36.7% | 85.3% | 105% | 82.9% | 83.3% | 79.5% | 104% | 89.7% | 108%
Cc1cc(C)c2nc(C)c(C)[n+]([O-])c2c1 | 97.6% | 96.3% | 84.1% | 109% | 90.6% | 72.8% | 104% | 105% | 95.4% | 106%
Nc1c(C(=O)Nc2ccccc2F)sc2nc3c(cc12)C(=O)CCC3 | 40.2% | 12.2% | 13.7% | 41.1% | 31.6% | 23.4% | 17.9% | 23.7% | 54.2% | 64.1%
COc1ccc(-n2nnc3c(sc4ccccc43)c2=O)cc1 | 102% | 43.8% | -9.25% (active) | 33.7% | 18.9% | 73% | 74.5% | 93.9% | 74.4% | 82.8%
COc1ccc(C2C=C(c3ccc(Cl)c(Cl)c3)N=C3SC(C)=CN32)cc1OC (stereo not given) | 80.7% | 62.9% | 83.4% | 79.4% | 69.2% | 35.6% | 85.1% | 82.9% | 56.2% | 62.4%
CCCCCCCOc1cccc(/C=C2/C(=O)N=C3SCCCN32)c1 | 60.8% | 63.9% | 75.1% | 63.4% | 51% | 70.4% | 63.7% | 54.9% | 44.9% | 82.3%
CCCCCCCCCCCCCC[n+]1ccccc1 | 34.5% | -52.4% (active) | -39.5% (active) | -45.4% (active) | -88.3% (active) | -80.8% (active) | -95.3% (active) | -81.1% (active) | -72.1% (active) | -23.5% (active)
O=C1/C(=C/c2ccc(O)cc2)Oc2ccc(Cl)cc21 | 89.1% | 155% | 82.8% | 85.1% | 89.9% | 95.1% | 74.8% | 82.5% | 82.3% | 142%
Cc1cc(C(C)(C)CC(C)(C)C)ccc1OCCOCC[N+](C)(C)Cc1ccccc1 | 94.6% | -81.2% (active) | -63.4% (active) | -80.8% (active) | -86.2% (active) | -19.4% (active) | -95.8% (active) | -91.9% (active) | -92.9% (active) | -92% (active)
FC(F)(F)c1ccc(-c2ncc(-c3ccc(C(F)(F)F)cc3)c(NCc3cc(C(F)(F)F)cc(C(F)(F)F)c3)n2)cc1 | 44.9% | 76.1% | 72.4% | 29.1% | 27.1% | 31.4% | 96.9% | 51.6% | 21.5% | 89.5%
COCCOC(=O)NC(=O)Nc1ccc(C(=O)c2ccc(Cl)cc2)cc1 | 20.9% | 11.9% | 6.4% (active) | 41.3% | 37.8% | 32.1% | 5.54% (active) | 25.8% | 37.2% | 62.6%
NS(=O)(=O)c1ccc(N2N=C(c3ccc(-c4ccccc4)cc3)CC2c2ccc(Cl)cc2)cc1 (stereo not given) | 60.9% | 64.4% | 99.8% | 86.5% | 75.7% | 43.2% | 86.8% | 51.1% | 87.2% | 96.8%
Cc1nc2scc(-c3ccc(Cl)cc3)n2c(=O)c1CCN1CCOCC1 | 105% | 105% | 84.6% | 94.6% | 96.7% | 87.5% | 94.5% | 85.6% | 97.5% | 102%
C#Cc1ccc(-n2c(/C=C/c3cc(OC)c(OC)c(OC)c3)nc3ncccc3c2=O)cc1 | 48.6% | 16% | 34% | 88.9% | 79.3% | 43.8% | 9.66% (active) | 52.7% | 56.9% | 77.6%
O=CNc1c(Cl)cc2c(c1Cl)Cc1cc([N+](=O)[O-])ccc1-2 | 29.3% | 58.4% | 65.6% | 87.5% | 78.1% | 40.2% | 5.14% (active) | 48.8% | 55.7% | 106%
CC(=O)n1nc(C(=O)OC(C)(C)C)c2cc(F)c(F)cc21 | 101% | 100% | 80.2% | 94.9% | 104% | 97.7% | 87% | 80.3% | 98.2% | 96.8%
COc1ccc2nc(C)cc(Nc3ccc(Cl)cc3)c2c1 | 99.1% | 116% | 102% | 104% | 97.1% | 100% | 93.7% | 99% | 105% | 105%
CCOC(=O)c1sc(Nc2ncccn2)nc1-c1ccccn1 | 50.8% | 99.6% | 108% | 91.5% | 73.2% | 86.3% | 83.2% | 97.6% | 79.9% | 94.7%
COC(=O)c1cnc2c(c1)Oc1ccc(Cl)cc1-c1cc(C)nn1-2 | 87.3% | 82.5% | 91.7% | 62% | 50.4% | 95.1% | 88.1% | 74.7% | 60.2% | 96.4%
Cc1cc(/C=C2\SC(=Nc3ccccc3)N(C3CCCC3)C2=O)c(C)n1-c1ccc(Cl)cc1 | -28.2% (active) | -65.8% (active) | -51.3% (active) | -65.8% (active) | -91.1% (active) | -63.4% (active) | -97.9% (active) | -56.3% (active) | -72.7% (active) | -69.8% (active)
CCOC(=O)[C@@H](Cc1ccccc1)NC(=O)c1[nH]c2ccc(Cl)cc2c(=O)c1C | 40.7% | 91.7% | 95.9% | 94.3% | 71.7% | 80.7% | 81.6% | 86.6% | 95.8% | 104%
O=C(O)c1cc(C(F)(F)F)cc(C(F)(F)F)c1 | 104% | 100% | 97.6% | 118% | 103% | 97.7% | 109% | 108% | 99.7% | 103%
